DT40 TDP1 no CPT: qHTS for Inhibitors of human tyrosyl-DNA phosphodiesterase 1 (TDP1): qHTS in cells in absence of CPT. DT40 Tdp1-/- hTDP1 cells, no CPT, ATP luminescence, 48 h. Potency, µM (top dose mostly 46.2 µM), without a hit: top-dose activity change, negative = growth inhibition, actives largely listed as inhibitors. 15% of 420,000 active. AID 686978, 2013; also: potency is read from the fitted curve at half-maximal effect; nearly all actives have a fitted effect of over 55% in size
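Chicken DT40 Tdp1-/- cells complemented with human TDP1, screened without camptothecin (DMSO vehicle only), 400 cells/well. Compounds pin-transferred, cells incubated at 37 °C for at least 48 hr. Growth read as ATP-dependent luminescence (CellTiter-Glo, 30 min at RT).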
Six1-Eya2 blk: qHTS Assay for Inhibitors of the Six1/Eya2 Interaction; activity change, % (concentration not given with the values); AID 651725, 2012; 0.56% of 360,000 active; AlphaScreen GST-Six1/His-Eya2 binding, biochemical; stronger effect = lower value; Homeobox protein SIX1 (Homo sapiens) + Protein phosphatase EYA2 (Homo sapiens), …; in the data active = activity change below about -65%; inconclusive = mostly about -30% to -63%
Target sequence (O00167 whole entry, looked up): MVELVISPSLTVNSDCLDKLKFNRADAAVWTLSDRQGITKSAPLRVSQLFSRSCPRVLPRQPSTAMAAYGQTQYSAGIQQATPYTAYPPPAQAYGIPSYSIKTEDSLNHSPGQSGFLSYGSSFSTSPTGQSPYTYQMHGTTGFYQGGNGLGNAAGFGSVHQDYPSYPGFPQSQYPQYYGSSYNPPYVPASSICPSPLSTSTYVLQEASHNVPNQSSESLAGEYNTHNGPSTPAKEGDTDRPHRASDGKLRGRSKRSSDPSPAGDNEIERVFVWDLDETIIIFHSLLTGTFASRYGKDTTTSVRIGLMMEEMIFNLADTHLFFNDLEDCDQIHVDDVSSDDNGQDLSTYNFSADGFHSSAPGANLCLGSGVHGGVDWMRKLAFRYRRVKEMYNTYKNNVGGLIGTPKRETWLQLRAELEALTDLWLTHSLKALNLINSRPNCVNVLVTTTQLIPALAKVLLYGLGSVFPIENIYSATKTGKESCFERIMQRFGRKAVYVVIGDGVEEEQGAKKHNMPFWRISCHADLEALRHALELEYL
Target sequence (Q15475 whole entry, looked up): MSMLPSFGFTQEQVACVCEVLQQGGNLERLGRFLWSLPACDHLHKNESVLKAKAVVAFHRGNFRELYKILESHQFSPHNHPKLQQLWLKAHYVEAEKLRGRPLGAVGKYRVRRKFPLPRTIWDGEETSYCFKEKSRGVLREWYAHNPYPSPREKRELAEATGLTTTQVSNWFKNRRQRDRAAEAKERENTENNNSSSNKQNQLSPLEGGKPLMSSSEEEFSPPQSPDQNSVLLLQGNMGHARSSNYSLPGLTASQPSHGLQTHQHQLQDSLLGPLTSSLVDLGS
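GST-Six1 + His-Eya2 (5X stock: 250/500 nM); Tris pH 8.0, 300 mM NaCl, 0.05% BSA, 0.02% Tween 20; GSH donor/Ni acceptor beads; 1 h 37 °C dark; AlphaScreen readout.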
TDP1 block: qHTS Assay for Inhibitors of Tyrosyl-DNA Phosphodiesterase (TDP1) | Tyrosyl-DNA phosphodiesterase 1 (Homo sapiens), Q9NUW8 | Potency, µM (highest dose often 130 µM), for the others: top-dose activity change, negative = inhibition, hits mostly inhibitors | recombinant TDP1, AlphaScreen DNA substrate cleavage | 0.28% of 350,000 active; also: potency is read from the fitted curve at half-maximal effect; nearly all actives have a fitted effect of over 40% in size
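E. coli-derived human Tdp1, 1 nM final. Cpd preinc 15 min RT; substrate 15 nM final, 5 min RT; AS bead mix 10 ug/ml final, 10 min RT. Signal loss = tyrosine-FITC cleavage. No-enzyme wells = max signal.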
DT40 TDP1 CPT: qHTS for Inhibitors of human tyrosyl-DNA phosphodiesterase 1 (TDP1): qHTS in cells in presence of CPT; chicken DT40 Tdp1-/-;hTDP1 cells + 20 nM CPT, ATP luminescence, 48 h; Potency, µM (highest dose often 46.2 µM), without a hit: at the highest dose activity change, negative = growth inhibition, usual class: inhibitors; 12% of 420,000 active; also: potency is read from the fitted curve at half-maximal effect; nearly all actives have a fitted effect of over 55% in size
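Chicken DT40 Tdp1-/- cells stably complemented with human TDP1 were seeded at 400 cells/well in medium containing 20 nM camptothecin, exposed to pin-transferred compounds, and grown at 37 °C for at least 48 hr. Viability was read as ATP luminescence.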
IL1B secr inh: qHTS for Inhibitors of Inflammasome Signaling: IL-1-beta AlphaLISA Primary Screen; THP-1 LPS/ATP IL-1B secretion, AlphaLISA, 16 h; stronger effect = lower value; activity change, % at 57.5 µM; AID 743279, 2014; 4.7% of 360,000 active; in the data active = activity change below about -50%; inconclusive = mostly about -30% to -49%
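THP-1 cells pretreated 1 hr with compounds (up to 57.5 uM final), then stimulated with LPS (250 ng/mL final) plus ATP (1.25 mM final); secreted IL-1B measured by AlphaLISA after 16 hr, decreased signal indicating inhibition.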
CtBP-E1A inh: qHTS Assay for Inhibitors of the CtBP/E1A Interaction | CtBP / adenovirus E1A interaction (AlphaScreen) | 0.49% of 340,000 active | activity change, % (test concentration not listed) | AID 651724, 2012 | AlphaScreen GST-E1A/His-CtBP binding, 1536-well; stronger effect = lower value; in the data active = activity change below about -65%; inconclusive = mostly about -30% to -63%
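AlphaScreen with 125 nM GST-E1A and 125 nM His-CtBP (5X stocks) in Tris pH 8.0, 300 mM NaCl, BSA, Tween 20, TCEP. Compounds preincubated 2 h at 37 deg C, then glutathione donor/nickel acceptor beads added for 1 h at 37 deg C in dark.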
Starred values were filed as active, the others as inactive; i = inactive; ? = inconclusive; . = no result given; [ ] = dose if it differs, or a comment. The list is not random: actives were taken first. Their share in the collection is about 18%. Unless noted, calls follow the shape of the dose curve; as a rule, active = well fitted curve in the direction sought with a large enough effect; inconclusive = small, poorly fitted or top-dose-only effect, or another doubt; inactive = no such curve, though single readings can be large; an effect the other way counts as inactive or inconclusive. % is scaled to controls: 0 for no effect and ±100 for the full control effect.

SMILES	DT40 TDP1 no CPT	Six1-Eya2 blk	TDP1 block	DT40 TDP1 CPT	IL1B secr inh	CtBP-E1A inh
Cc1ccc(-c2ccc(/C=N/NC(N)=S)o2)cc1	4.1µM*	-2	.	2.9µM*	45	-9
COC(=O)c1ccc(Oc2nc3c(c(=O)n(C)c(=O)n3C)n2C(C)C)cc1	-23%	.	2%	?	.	.
Cc1cc(Nc2cccc(Br)c2)c2ccccc2n1	10µM*	-2	.	5.8µM*	-91*	-2
Cc1ccc2sc(NNC(=O)C3COc4ccccc4O3)nc2c1C (stereo not drawn)	?	-12	9%	26µM*	-11	1
Cn1c2ccccc2c2cc(/C=N/NC(=O)c3ccccc3F)ccc21	?	?	-1%	23µM*	-2	-9
CC(=O)c1sc2c(c1OC(=O)c1ccc(Cl)cc1)c(=O)n(-c1ccccc1)c(=S)n2-c1ccccc1	?	-3	.	?	6	5
COc1ccc(C(=O)/C=C/N(C)C)cc1OC	?	0	-1%	?	-13	4
O=C(CSc1nc2ccccc2c(=O)[nH]1)Nc1ccc(N2CCOCC2)cc1	-32%	4	2%	16µM*	7	-1
COc1ccc(CNc2ncc(-c3ccccc3)n2C)cc1	?	7	.	-26%	-9	.
CC(C)Sc1cc(N2CCOCC2)nc(-c2ccccc2)n1	16µM*	10	-5%	23µM*	?	26
CCOC(=O)CSc1ncccn1	1%	0	0%	15%	0	-2
CCOc1ccc(Nc2nc3c(c(=O)[nH]2)CCC3)cc1	-4%	-2	3%	?	25	-1
CCN(CC)C(=O)CSc1nc2cc(OC)c(OC)cc2c(=O)n1Cc1ccc(Cl)cc1	18µM*	0	7%	?	-53*	0
CC(Nc1oc(-c2ccccc2)nc1-c1ccc(C(F)(F)F)cc1)c1ccccc1 (stereo not drawn)	.	.	6%	.	.	.
Cc1ccc(Oc2ncccc2/C=N/OCc2ccc(Cl)cc2Cl)cc1	-1%	-3	1%	-12%	15	14
COc1cccc(NC(=O)c2ccc(NCCCN3CCC(C)CC3)c([N+](=O)[O-])c2)c1	16µM*	-11	2%	?	-65*	-15
COc1ccc(C(CNC(=O)COc2cc(C)ccc2Cl)N2CCCCC2)cc1 (stereo not drawn)	?	-5	-10%	?	41	9
O=C(O)/C=C/C(=O)Nc1ccc2c(c1)C(=O)c1ccccc1C2=O	-6%	-67*	-13%	9%	1	-23
CC(C)c1ccc(Nc2c(-c3ccsc3)nc3ccc(Cl)cn23)cc1	?	.	2%	?	.	.
CC(=O)C1=C(O)C(=O)N(c2cc(C(C)(C)C)on2)C1c1ccc(C(C)C)cc1 (stereo not drawn)	26µM*	-1	2%	?	8	0
C=CCc1ccccc1OCCNCCCOC	-25%	8	-7%	2%	-2	7
O=C(NN=Cc1ccc2c(c1)OCO2)c1ccncc1	7%	2	.	-5%	-1	5
CCCOc1ccc(C2c3c(-c4ccccc4O)n[nH]c3C(=O)N2CCCOCC)cc1OCC (stereo not drawn)	?	.	12%	23µM*	.	.
COc1ccc(C)cc1NC(=O)C(OC(=O)CNC(=O)c1ccccc1)c1ccccc1 (stereo not drawn)	.	.	126µM*	.	.	.
O=C(Nc1ccc2c(c1)OCO2)C1CCCN(S(=O)(=O)Cc2ccccc2)C1 (stereo not drawn)	?	-1	1%	?	-9	-1
SMILES	DT40 TDP1 no CPT	Six1-Eya2 blk	TDP1 block	DT40 TDP1 CPT	IL1B secr inh	CtBP-E1A inh
O=C(O)c1cccc(Nc2nc(-c3cccnc3)nc3ccccc23)c1	?	-80*	-8%	?	28	?
CCN(CC)C(=O)C1CCN(S(=O)(=O)c2ccc3c(c2)CCCN3C(C)=O)CC1	?	.	3%	23µM*	.	.
Cc1ccc(C2Cc3cc(O)c(O)cc3CN2)cc1 (stereo not drawn)	16µM*	1	.	15µM*	13	0
O=C(Nc1cc(N2CCCCC2)ncn1)c1ccc(F)cc1	?	7	0%	?	-7	2
COc1ccccc1CN1CCN(Cc2ccc3ccccc3c2)CC1	?	-12	.	?	-3	.
Cc1noc(C)c1C(=O)N1CCCC(N2CCN(c3cccc(C(F)(F)F)c3)CC2)C1 (stereo not drawn)	-20%	2	2%[56.1 µM]	-17%	16	1
Cc1cc(-c2ccc(C)c(S(=O)(=O)NCCCN3CCCCCC3)c2)on1	-28%	-2	4%	-24%	-51*	-6
C=CCn1c(N)c(C(=O)Nc2ccc(C)c(C)c2)c2nc3ccccc3nc21	?	-28	5%	-18%	5	?
Cn1cc([N+](=O)[O-])c(C(=O)Nc2ccc(-c3nc4ccccc4o3)cc2)n1	-12%	-6	.	-5%	-86*	.
CC(C)c1ccc(NCCC(=O)c2ccc(Br)cc2)cc1	-20%	6	2%	-19%	14	19
COc1ccc2cc(CN(CC3CCCO3)C(=S)Nc3ccccc3)c(=O)[nH]c2c1 (stereo not drawn)	6.5µM*	?	0%	5.2µM*	?	?
COC(=O)Cn1c2ccccc2c(=O)n1C(C)CBr (stereo not drawn)	2%	1	.	2%	22	11
CCCCSc1nc(C(=O)O)cc(=O)[nH]1	18%	5	7%	-6%	0	4
COc1cc(C=O)ccc1Oc1ccc(S(=O)(=O)N2CCOCC2)cc1[N+](=O)[O-]	-29%	-8	0%	-10%	-57*	-1
